# Only some compounds are listed: those with a hit (about 2.3% of all), similar ones and a draw of the others.
# Nrf2 block: inhibitors of Nrf2 signaling; 2.1% of 360,000 active; AID 504444; Potency, µM (doses to about 46 µM), inactives show top-dose activity change, negative = inhibition, hits mostly inhibitors; A549 ARE-Fluc reporter, luciferase luminescence, 18-24 h; also: potency is read from the fitted curve at half-maximal effect; % is scaled to controls: 0 for no effect and ±100 for the full control effect; nearly all actives have a fitted effect of over 60% in size
#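 A549 ARE_Fluc cells, 5000/well, 5% FBS OPTI-MEM; compounds in dose-response, 18-24 h at 37 °C/5% CO2; CellTiter-Fluor viability read (Ex 405/Em 525), then BugLite luciferase luminescence = Nrf2 activity.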
# IL2 activator: activators of IL-2. activation, % (series mostly up to about 46 µM). IL-2 activation reporter assay, cell-based qHTS; stimulated with anti-CD3/CD4/CD28 beads; in transgenic mouse T cells. AID 652025. 0.065% of 360,000 active; in the data active = activation above about 50%; inconclusive = mostly about 30% to 49%; also: 0% is about no effect
#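 Screening format: compound pinned onto unstimulated transgenic mouse T cells, 60 min incubation, then anti-CD3/anti-CD4/anti-CD28 bead stimulation for 18 hours at 37 degrees C, followed by EGFP and DsRed detection.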
# A549 viability: kills or reduces viability of A549 cells in Nrf2 counter-screen; A549 ARE-Fluc cells, CellTiter-Fluor viability, 18-24 h; Potency, µM (highest dose often 46 µM), without a hit: at the top dose activity change, negative = cytotoxicity, usual class: inhibitors; 0.16% of 390,000 active; also: potency is read from the fitted curve at half-maximal effect; % is scaled to controls: 0 for no effect and ±100 for the full control effect
#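 Cytotoxicity counterscreen: CellTiter-Fluor fluorescence was measured in A549 ARE_Fluc cells after 18-24 h of compound exposure in a concentration series. The subsequent BugLite luminescent read reports ARE-luciferase activity.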
# Nrf2 activator: Nrf2 pathway activation; AREc32 ARE-luciferase reporter (MCF7-derived line), luminescence, 24 h; 0.31% of 410,000 active; AID 624171; Potency, µM (titrated, usually from 46.1 µM), for inactives: top-dose activation, hits mostly activators; also: potency is read from the fitted curve at half-maximal effect; % of control where 0% means no effect; nearly all actives have a fitted effect of over 65% in size
#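 Reporter line AREc32 (ARE-Fluc), seeded overnight in OPTI-MEM with 5% FBS; compound pin-transferred, 24 hr at 37 deg C, 5% CO2; luminescent read-out.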
# * hit, by the source's call; ? = inconclusive; . = no result shown; [ ] = remark or other dose. Unless noted, calls follow the shape of the dose curve; as a rule, active = well fitted curve in the direction sought with a large enough effect; inconclusive = small, poorly fitted or top-dose-only effect, or another doubt; inactive = no such curve, though single readings can be large; an effect the other way counts as inactive or inconclusive.
SMILES,Nrf2 block,IL2 activator,A549 viability,Nrf2 activator
COc1cccc(C2c3c(ncn(Cc4cccs4)c3=N)Oc3ccc4ccccc4c32)c1 (stereo not given),-3%,.,-3%,.
CCOc1ccc(NC(=O)CSc2ncc3c(n2)-c2ccccc2N(Cc2ccccc2C)S3(=O)=O)cc1,6%,.,-1%,0%
Cc1c(Cl)cccc1NC(=O)CSc1ccc(-c2ccccn2)nn1,7%,.,-1%,2%
CCOC(=O)C1=C(c2ccccc2)NC(SCC(=O)Nc2ccc(C)cc2)=C(C#N)C1c1ccco1 (stereo not given),21µM*,0,-17%[1.84 µM],0%
COC(=O)c1ccccc1NC(=O)c1ccc(-c2nc(CSc3ccc(C)cc3)c(C)o2)cc1,?,.,0%,-1%
COCCCn1c(N)c(-c2nc3ccccc3n2C)c2nc3ccccc3nc21,21µM*,-3,-16%,5%
Cc1ccc(OCC(=O)Nc2ccc(N3CCN(C(=O)c4ccco4)CC3)cc2)cc1,21µM*,-1,1%,0%
CC1=C(c2ccc(C)c(C)c2)S(=O)(=O)N=C1N1CCC(C(=O)NCCc2ccc(Cl)cc2)CC1,-27%,.,-15%,0%
CCn1c(=O)n(CC)c2cc(N3CCCC3)c(NC(=O)c3cc(Cl)ccc3OC)cc21,21µM*,-3,?,0%
NC(N)=NC(=O)Cc1c(Cl)cccc1Cl,8.2µM*,0,-9%,0%
COc1cccc(CNC(=O)CN(c2cc(C)cc(C)c2)S(=O)(=O)c2c(C)noc2C)c1,0%,3,0%,-1%
CCC(C)NC(=O)c1cn(CC)c2ccc(S(=O)(=O)N3CCc4ccccc4C3)cc2c1=O (stereo not given),23µM*,.,-9%,0%
COc1cccc(N2CCN(c3ncnc4c3nc3n4CCCCC3)CC2)c1,?,.,-28%,-2%
COc1ccc(/C=N/NC(=O)c2ccc3ccccc3c2)cc1OS(=O)(=O)c1ccc(NC(C)=O)cc1,12µM*,-2,-28%,0%
CCOC(=O)c1[nH]c(C)c(C(=O)NC(CC)Cc2ccccc2)c1C (stereo not given),-28%,.,-3%,-1%
COC(=O)c1ccc(S(=O)(=O)N2CCCN(Cc3ccc(F)cc3)CC2)n1C,13µM*,0,1%,0%
CCc1cccc(C)c1NC(=O)CN1C(=O)c2c(c3ccccc3n2C)C1c1ccc(OC)cc1 (stereo not given),-14%,.,-4%,4%
Oc1[nH]c2ccccc2c1N=Nc1ccc(F)cc1,?,191*,-9%,14%
O=S(=O)(c1ccc(-c2csc(-c3cccnc3)n2)cc1)N1CCCCC1,21µM*,-1,-15%,0%
COc1ccccc1CNC(=O)[C@H](C)N1C(=O)N2CCc3c([nH]c4ccccc34)[C@@]2(C)C1=O,23µM*,-1,?,6%
C[n+]1c(-c2ccccc2)cc2c(=Cc3ccc([N+](=O)[O-])cc3)c3ccccc3n21,?,-4,?,5%
N#Cc1nc(NCC(F)F)c2ncn(-c3cccc(Cl)c3)c2n1,21µM*,.,?,.
CCC(C)(C)c1ccc(Oc2ccc(N)cc2)cc1,5.8µM*,-2,-20%,-2%
Cc1ccc(S(=O)(=O)N2CCN(c3nc(-c4ccncc4)nc4ccccc34)CC2)cc1,1%,.,1%,.
CCN(CC)CCCNC(=S)N1CCN(c2nc(-c3ccccc3)cs2)CC1,-14%,-4,4%,11%
SMILES,Nrf2 block,IL2 activator,A549 viability,Nrf2 activator
Cc1cccc(-c2noc(CCC(=O)NCc3ccco3)n2)c1,.,-3,2%,6%
CCSc1ncc(Cl)c(C(=O)N(Cc2ccc(N(C)C)cc2)Cc2ccco2)n1,18µM*,.,-10%,11%
COc1ccc(S(=O)(=O)c2c(Nc3c(C)cccc3C)sc(C(=O)c3ccc4c(c3)OCO4)c2N)cc1,.,.,-27%,0%
Cc1sc2ncnc(NCC3COc4ccccc4O3)c2c1C (stereo not given),?,-1,-5%,8%
CCCCn1c(=NC(=O)c2c(-c3c(F)cccc3Cl)noc2C)c(C(=O)OCC)cc2c(=O)n3ccccc3nc21,-4%[9.27 µM],.,1%,0%
Cc1c(NC(=O)Nc2ccc(Br)cc2F)sc2nc3n(c(=O)c12)CCC(C)CC3 (stereo not given),0%,.,1%,-1%
CCOc1ccc(NC(=O)CSc2nccn2C2CCCC2)cc1,.,.,2%,1%
Cc1ccc2oc3c(c(=O)c2c1)C(c1cccc(Br)c1)N(Cc1ccco1)C3=O (stereo not given),?,-1,-1%,0%
O=C(Nc1ncc2c(n1)-c1ccccc1CC2)c1ccccc1,6%,-4,-3%,7.9µM*
COc1ccccc1C1NC(c2ccc3c(c2)OCO3)=CC(c2cc(Br)ccc2O)N1 (stereo not given),?,.,0%,.
COc1ccc(/C=C/C(=O)c2ccc3c4c(cccc24)CC3)cc1OC,18µM*,-1,-3%,0%[9.22 µM]
Cc1ccoc1C(=O)Nc1ccc(CC(=O)O)cc1,1µM*,-3,-8%,-2%
CN(C)S(=O)(=O)Oc1ccc(C(=O)Nc2cccc(Cl)c2)cc1,?,-1,-3%,2%
Cc1c(C(=O)N2CCC(C)CC2)oc2ccc(S(=O)(=O)N3CCC4(CC3)OCCO4)cc12,21µM*,-1,18%,0%
CC(C)(C)OC(=O)N1CCC(c2c(C(=O)NCc3cccs3)cnn2-c2cccc(F)c2)CC1,-24%,.,-4%,-1%
O=C1CCc2cc(S(=O)(=O)Nc3cccnc3)ccc2N1,27%,.,5%,.
CCOCCCNC(=S)N1CCN(c2nc(-c3ccccc3)cs2)CC1,16µM*,0,-16%,0%
CCOC(=O)c1ccc(NC(=O)Cc2ccc(-n3c(CC)nc4cccnc43)cc2)cc1,16%,.,-3%,6%
O=C(Nc1cccc(Cl)c1)c1cccc(Oc2ccc([N+](=O)[O-])cc2Cl)c1,21µM*,-1,-25%,-1%
Cc1nnc(Sc2cc(NCCO)c([N+](=O)[O-])c3nonc23)s1,?,-2,26µM*,0%
CC(C)Cn1c(/C=N/Nc2nc3ccccc3[nH]2)nc2ccccc21,7.3µM*,0,-4%,0%
CCCNC(=O)Cn1c(=O)/c(=C/c2ccc(-c3ccc([N+](=O)[O-])cc3)o2)s/c1=C\C(=O)C(C)(C)C,-15%,78*,?,8%
CCCOc1cccc(C2c3c(oc4ccc(F)cc4c3=O)C(=O)N2CCc2ccc(OC)cc2)c1 (stereo not given),6%,.,-5%,0%
Cc1ccc(-c2csc(=Nc3cccnc3)n2CCCn2ccnc2)cc1C,18µM*,-1,-6%,0%
N#C/C(=C\c1ccc(Oc2ccc(C(F)(F)F)cc2[N+](=O)[O-])cc1)c1nc2ccccc2[nH]1,16µM*,0,?,4%
CC(=O)c1cccc(NS(=O)(=O)c2ccc3[nH]c4c(c3c2)CCCCC4)c1,16µM*,.,-18%,-3%
